Assay outcomes: PubChem, National Center for Advancing Translational Sciences (NCATS)
S2 tox – cell viability loss in ATXN counter-screen. S2 cells (HEK-293 line with an ATXN2-luciferase reporter) viability, CellTiter-Fluor protease fluorescence, 24 h. Potency, µM (top dose mostly 56.7 µM), most hits filed as cytotoxic. 400,000 tested, 0.49% active. AID 651635; further: nearly all actives have a fitted effect of over 40% in size
ATXN2 expr inh – inhibitors of ATXN2 expression. AID 1745845. 360,000 tested, 0.72% active. Potency, µM (highest dose often 57 µM), for inactives: top-dose activity change, negative = inhibition, most hits filed as inhibitors. HEK-293 ATXN2-luciferase reporter, luminescence, 24 h; further: on the % scale 0 is the no-effect control and ±100 the full control effect; nearly all actives have a fitted effect of over 55% in size
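ATXN2-luciferase reporter cells (luciferase flanked by upstream and downstream ATXN2 gene portions) were treated 24 h at 37 °C with compounds at up to 57 uM. SteadyGlo luminescence gave expression; GF-AFC fluorescence gave viability.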
KB-V1 MDR tox – kills drug-selected multidrug resistant KB-V1 cells. KB-V1 MDR cells viability, CellTiter-Glo, 72 h. Potency, µM (titrated, usually from 46.1 µM), usual class: cytotoxic. 400,000 tested, 3.4% active. AID 1347076; further: on the % scale 0 is the no-effect control and ±100 the full control effect; nearly all actives have a fitted effect of over 60% in size
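In this primary screen, KB-V1 cells overexpressing P-gp are incubated with library compounds (lowest to highest concentration) for 72 h at 37 degrees C before a luminescent ATP viability read.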
KB-3-1 tox – KB-3-1 parental cell cytotoxicity; Potency, µM (doses to about 46.1 µM), most hits filed as cytotoxic; KB-3-1 viability, CellTiter-Glo ATP luminescence, 72 h; 400,000 tested, 1.4% active; further: on the % scale 0 is the no-effect control and ±100 the full control effect; nearly all actives have a fitted effect of over 60% in size
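Parental KB-3-1 adenocarcinoma cells in phenol-red-free DMEM with 10% FBS were pin-treated with compounds at several concentrations, incubated 72 h at 37 °C, and viability read by CellTiter-Glo luminescence; concentration-effect curves were fitted after normalization.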
HT1080 IDH1KD tx – HT-1080 IDH1 knockdown cell toxicity (counter line) | 360,000 tested, 2% active | Potency, µM (titrated, usually from 46.1 µM), for the others: at the highest dose activity, negative = toxicity, hits mostly cytotoxic | AID 686971 | HT-1080 IDH1 knockdown viability, ATP luminescence, 48 h;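 further: 0% = DMSO wells and -100% = cell-free medium wells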
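Using the IDH1-knockdown HT-1080 line run in the same batch and compound series as the NT line, viability after 48 h at 37 °C was determined by CellTiter-Glo luminescence and expressed as % activity.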
HT1080NT lethal – kills 2HG-producing HT-1080-NT fibrosarcoma cells; HT-1080-NT fibrosarcoma viability, CellTiter-Glo ATP luminescence, 48 h; Potency, µM (highest dose often 46.1 µM), inactives show top-dose activity, negative = less viability, hits mostly cytotoxic; 360,000 tested, 1.6% active;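 further: NT is the 2HG producing partner of a matched IDH1 knockdown line; 0% = DMSO-treated cells and -100% = media-only wells without cells; nearly all actives have a fitted effect of over 55% in size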
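Compounds were tested in concentration-response format on HT-1080-NT cells for 48 hours at 37 degrees C. Cell viability came from CellTiter-Glo luminescence; curves were classified by r2, response magnitude and activity.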
Active calls of the source: *; i = inactive; ? = inconclusive; · = no result given. Hits are enriched below; roughly 6.2% of the tested compounds scored in any of these assays. The call rests on the fitted dose curve; in most records, active means well fitted curve in the direction sought with a large enough effect; inconclusive means small, poorly fitted or top-dose-only effect, or another doubt; inactive means no such curve, though single readings can be large; an effect the other way counts as inactive or inconclusive. Potency means the concentration at half of the fitted maximal effect.

SMILES	S2 tox	ATXN2 expr inh	KB-V1 MDR tox	KB-3-1 tox	HT1080 IDH1KD tx	HT1080NT lethal
N#CCCN(C(=O)COC(=O)c1cccc(S(=O)(=O)N2CCCCCC2)c1)c1ccc(F)cc1	i	7.0%	13µM*	i	14.7%	-2.3%
C=CC[C@@H](CC(=O)N(CCO)Cc1ccccc1)C(=O)NC[C@H](OC(=O)[C@@H](CC=C)Cc1ccc(F)cc1)c1ccccc1	20µM*	?	16.4µM*	?	?	?
COc1ccc(S(=O)(=O)n2ccc(-c3ccc4c(c3)CCC(C)(C)O4)n2)cc1	i	18.7%	11.6µM*	i	?	-24.4%
COC(=O)c1ccc2c(c1)C(C)(C)C(/C=C/c1ccc(OC)c(OC)c1OC)=[N+]2C	?	25.1µM*	i	5.17µM*	11.6µM*	11.6µM*
Cc1c(C(=O)N(Cc2ccco2)Cc2cccs2)oc2ccccc12	?	-2.7%	16.4µM*	i	7.6%	2.1%
CC(C)Cc1cc(C(=O)N(C)C2CCCN(Cc3ccccc3F)C2)n(C)n1 (centres undefined)	i	-26.8%	?	?	-6.8%	-7.7%
N#Cc1c(F)cccc1NCCCn1ccnc1	i	-0.5%	i	i	-1.1%	15.9%
O=C(Nc1ccc(N2CCN(C(=O)c3ccco3)CC2)c(Cl)c1)c1cccnc1	i	-12.5%	i	i	-2.9%	4.4%
CC(C)CC1NC(=O)c2cc3ccccc3cc2-n2c1nc1cc(Cl)ccc1c2=O (centres undefined)	?	-7.6%	i	?	13.9%	9.6%
CC(C)C(=O)NNc1ccccc1	i	-1.4%	i	i	-8.3%	?
Cc1cccn2c(=O)c(/C=C(\C#N)C(=O)NC3CCS(=O)(=O)C3)c(Oc3ccccc3Cl)nc12 (centres undefined)	i	-8.5%	i	i	?	?
COc1ccc(CCN2CCN(CCCc3ccccc3)CC2)cc1OC	·	-20.4%	·	·	·	·
CCOc1cc(CN2CCC(N3CCC(C(=O)NC4CC4)CC3)CC2)ccc1O	?	·	i	i	-1.2%	-0.4%
CCC12CN3CC(CC)(CN(C1)C3c1cccc(OC)c1O)C2=O (centres undefined)	i	-0.2%	i	i	·	·
Cc1ccc(CNC(=O)CCn2cnc3ccccc3c2=O)cc1	i	-3.6%	i	i	·	·
COc1ccc(OC)c(NC(=O)c2nnn(Cc3ccccc3C)c2N)c1	i	-11.6%	i	9.2µM*	·	·
CC1CCCC(C)N1CCCNC(=O)c1cc2c(s1)-c1ccccc1OC2 (centres undefined)	i	?	i	i	20.6µM*	?
Cc1sc2ncnc(N3CCN(Cc4ccccc4)CC3)c2c1-c1ccc(F)cc1	i	-23.6%	14.6µM*	?	5.0%	3.6%
CCn1c(SC)nc2cc(S(=O)(=O)N3CCCCC3)ccc21	i	-9.2%	i	20.6µM*	?	-9.1%
Cc1ccccc1OCC(O)Cn1c(SC(C)C)nc2c1c(=O)[nH]c(=O)n2C (centres undefined)	i	-11.8%	?	i	-1.2%	-0.9%
COCCNC(=O)c1cccc(OC2CCN(Cc3ccc(C(=O)OC)cc3)CC2)c1	i	-23.1%	i	?	0.3%	-1.3%
O=c1c2c(nc3c(-c4ccc(Cl)cc4)c[nH]n13)CCC2	?	12.6µM*	4.61µM*	?	?	-21.4%
CN1CCN(c2nc(-c3ccccn3)nc3ccccc23)CC1	?	?	23.1µM*	i	7.94µM*	7.94µM*
Oc1ccc(CCNc2c3ccccc3nc3ccccc23)cc1O	?	?	i	18.4µM*	?	23.1µM*
COc1ccccc1Cn1c(C)c(C(=O)NCc2cccc(C)c2)sc1=O	i	-19.1%	?	i	-10.3%	-10.9%
SMILES	S2 tox	ATXN2 expr inh	KB-V1 MDR tox	KB-3-1 tox	HT1080 IDH1KD tx	HT1080NT lethal
COc1ccc2nc(NN=C(C)c3ccccn3)cc(C)c2c1	7.52µM*	?	1.16µM*	?	11.6µM*	-29.3%
Cc1cccc(C)c1Nc1c(-c2ccsc2)nc2ncccn12	i	-2.7%	11.6µM*	i	?	-13.5%
Cc1cc(C)nc(/N=C(\N)Nc2ccc(-c3ccccc3)cc2)n1	i	?	16.4µM*	16.4µM*	16.4µM*	16.4µM*
CCC(C)c1ccc(NC(=O)C2CCN(c3ncccn3)CC2)cc1 (centres undefined)	i	-0.5%	18.4µM*	?	-13.3%	?
COCC(=O)Nc1cc(C(=O)NC2Cc3ccccc3C2)cc2nc(-c3cccnc3)n(C)c12	i	·	·	·	·	·
Cc1ccc(S(=O)(=O)c2nc(C)c3c(n2)CCC3)cc1	i	-9.0%	i	i	1.5%	-3.3%
Oc1ccc2ccccc2c1CNc1ccc2ccccc2c1	i	-25.8%	?	?	20.6µM*	?
O=C(c1ccc(C(F)(F)F)cc1)N1CCC(=O)N(C(COCc2ccc(C(F)(F)F)cc2)Cc2ccccc2)CC1 (centres undefined)	?	?	i	?	-24.4%	?
CCOC(=O)Cn1cc2c(c1-c1ccc(Cl)cc1)c(=O)n(C)c(=O)n2C	i	-11.0%	i	i	·	·
COc1ccc(CN2CCc3cc(OC)c(OC)cc3C2)cc1O	i	-2.9%	16.4µM*	?	-10.4%	0.9%
CC1(C(=O)Nc2cccc(C(F)(F)F)c2)Cc2c(-c3cccc(C(N)=O)c3)ccnc2O1 (centres undefined)	?	?	i	i	?	?
CC(=O)Nc1ccc(C(=O)Nc2ccc(S(=O)(=O)NCC3CCCO3)cc2)cc1 (centres undefined)	i	3.3%	i	i	-4.4%	5.8%
COc1ccc2cc(CNCc3ccccc3Cl)c(N3CCCC(CO)C3)nc2c1 (centres undefined)	i	·	·	·	·	·
Cc1ccccc1-c1noc(-c2ccc(N3CCCC3)c([N+](=O)[O-])c2)n1	i	?	i	i	·	·
N#Cc1ccc(NCCc2ccccn2)c([N+](=O)[O-])c1	?	·	1.84µM*	8.2µM*	-0.8%	3.8%
CCC(=O)N1CCc2cc(Br)cc(S(=O)(=O)N3CCCC(C(=O)Nc4ccc(C)c(F)c4)C3)c21 (centres undefined)	i	-14.1%	i	i	·	·
